SNCA expr inh – Primary qHTS assay for inhibitors of alpha-synuclein gene (SNCA) expression; Potency, µM (series often up to 57.2 µM), most hits filed as inhibitors; HEK-293 SNCA-luciferase knock-in, luminescence, 24 h; 140,000 tested, 0.17% active; also: nearly all actives have a fitted effect of over 45% in size
SNCA viab count – GF-AFC viability counterscreen for inhibitors of alpha-synuclein gene (SNCA) expression | Potency, µM (highest dose often 57.1 µM), hits mostly cytotoxic | 150,000 tested, 0.12% active | HEK-293-SNCA-luc viability, GF-AFC fluorescence, 24 h; also: nearly all actives have a fitted effect of over 30% in size
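HEK-293-SNCA-luc cells (1500/well) plated 24 h, then exposed 24 h to a dilution series; GF-AFC added 30 min at 37C, fluorescence 405/540 nm; normalised to medium-only and DMSO wells, Hill fit.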
KDM5B inh – Primary screen for KDM5B Histone Demethylases FDH-coupled qHTS. Lysine-specific demethylase 5B (Homo sapiens), Q9UGL1. KDM5B demethylase, FDH-coupled NADH fluorescence (FDH is formaldehyde dehydrogenase). Potency, µM (doses to about 57.7 µM), usual class: inhibitors. 220,000 tested, 2.6% active; also: nearly all actives have a fitted effect of over 70% in size
Target sequence (Q9UGL1 whole entry, looked up): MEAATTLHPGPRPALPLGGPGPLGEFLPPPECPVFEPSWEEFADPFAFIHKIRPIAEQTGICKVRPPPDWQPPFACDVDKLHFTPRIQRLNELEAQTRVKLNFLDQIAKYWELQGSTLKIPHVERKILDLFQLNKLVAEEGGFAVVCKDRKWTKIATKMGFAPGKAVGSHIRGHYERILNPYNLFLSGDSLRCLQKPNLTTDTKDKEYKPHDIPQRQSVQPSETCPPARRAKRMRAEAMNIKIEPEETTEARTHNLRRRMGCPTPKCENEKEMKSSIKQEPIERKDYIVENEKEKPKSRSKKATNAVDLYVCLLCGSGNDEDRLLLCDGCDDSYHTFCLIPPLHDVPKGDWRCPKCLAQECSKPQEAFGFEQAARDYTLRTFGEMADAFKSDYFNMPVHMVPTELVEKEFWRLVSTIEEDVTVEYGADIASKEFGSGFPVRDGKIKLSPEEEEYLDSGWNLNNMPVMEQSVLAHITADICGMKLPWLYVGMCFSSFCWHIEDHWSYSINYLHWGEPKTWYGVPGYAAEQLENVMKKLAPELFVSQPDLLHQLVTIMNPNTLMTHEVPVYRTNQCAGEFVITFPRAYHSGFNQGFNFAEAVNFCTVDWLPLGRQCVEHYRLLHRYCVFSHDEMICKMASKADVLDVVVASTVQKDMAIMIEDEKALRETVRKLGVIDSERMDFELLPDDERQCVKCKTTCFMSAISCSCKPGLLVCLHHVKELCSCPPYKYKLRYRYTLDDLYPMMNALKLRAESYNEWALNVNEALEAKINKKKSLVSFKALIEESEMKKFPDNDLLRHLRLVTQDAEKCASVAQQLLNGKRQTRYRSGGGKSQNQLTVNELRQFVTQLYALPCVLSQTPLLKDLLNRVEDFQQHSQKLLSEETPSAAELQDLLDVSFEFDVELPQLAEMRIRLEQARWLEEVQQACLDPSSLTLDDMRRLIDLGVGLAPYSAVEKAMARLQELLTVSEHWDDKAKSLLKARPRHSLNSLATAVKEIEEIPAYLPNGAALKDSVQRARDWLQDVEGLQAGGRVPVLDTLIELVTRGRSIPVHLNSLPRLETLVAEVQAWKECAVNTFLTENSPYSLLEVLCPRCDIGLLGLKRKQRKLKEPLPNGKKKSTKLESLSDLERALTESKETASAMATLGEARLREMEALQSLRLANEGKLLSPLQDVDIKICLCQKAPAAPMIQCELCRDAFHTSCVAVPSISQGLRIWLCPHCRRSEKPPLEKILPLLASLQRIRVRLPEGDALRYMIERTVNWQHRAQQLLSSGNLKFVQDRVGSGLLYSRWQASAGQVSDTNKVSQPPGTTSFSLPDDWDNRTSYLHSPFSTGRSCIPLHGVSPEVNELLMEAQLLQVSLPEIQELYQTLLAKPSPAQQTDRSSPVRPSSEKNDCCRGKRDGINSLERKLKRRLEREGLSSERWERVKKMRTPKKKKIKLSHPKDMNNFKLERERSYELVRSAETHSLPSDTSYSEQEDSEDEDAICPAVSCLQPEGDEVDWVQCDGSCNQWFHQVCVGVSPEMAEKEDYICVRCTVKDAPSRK
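Inhibition is measured as reduced NADH fluorescence generation from FDH coupling to formaldehyde release. Truncated KDM5BΔAP at 200 nM final acts on H3K4me3 peptide (12.5 µM in substrate mix) in pH 7.5 HEPES buffer with Tween-20, 30 min, room temperature.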
IP6K1 inh – Primary qHTS assay for small molecule inhibitors of Inositol hexaphosphate kinase 1 (IP6K1) | Inositol hexakisphosphate kinase 1 (Homo sapiens), Q92551 | IP6K1 kinase, ADP-Glo luminescence, 2 h; hits give low values | activity change, % (series mostly up to about 58 µM) | 140,000 tested, 0.81% active | AID 1645851, 2021; in the data active = activity change below about -25%
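ADP-Glo luminescence measures ADP made by human IP6K1 during a 2 h RT reaction with ATP/IP6 (mix at 1.3 mM/130 uM); top library doses 57.5 and 19.1 uM final.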
Of the large screens only hits and unclear results are named; the others gave an inactive call; ! = a repeat was not active. Compounds with a hit are over-represented: about 2.8% of the library has one in this group of screens. Unless noted, calls follow the shape of the dose curve; as a rule, active = well fitted curve in the direction sought with a large enough effect; inconclusive = small, poorly fitted or top-dose-only effect, or another doubt; inactive = no such curve, though single readings can be large; an effect the other way counts as inactive or inconclusive.

O=C(CCc1nnn2c1CN(C(=O)c1cccc3[nH]ccc13)CC2)N1CCCC1	KDM5B inh 28µM
COc1cccc(C(=O)N2C[C@@H](CO)[C@H](c3nc(C)no3)C2)c1OC	none
COc1cc(C(=O)NC2CCN(c3cc(-c4cccs4)[nH]n3)C2)cc(OC)c1OC (stereo unspecified)	KDM5B inh inconclusive
CCc1noc(-c2cccn3c(CNC(=O)c4ccc(OC)cc4)nnc23)n1	KDM5B inh inconclusive
O=C(c1ccc(N2CC3CC(C2)[C@H]2CCCC(=O)N2C3)nc1)N1CCC(N2CCCCC2)CC1 (stereo partly specified)	KDM5B inh inconclusive
COc1ccc(-c2noc(-c3nc(Cc4ccccc4)no3)n2)cc1	KDM5B inh 32µM
Cc1c(-c2ccccc2)[nH]c2c(CNC(=O)Cn3ccc(=O)[nH]c3=O)cc(Cl)cc12	KDM5B inh 28µM
O=c1c2cc(-c3ccc(F)cc3)nn2ccn1CC(O)c1ccc2c(c1)OCO2 (stereo unspecified)	KDM5B inh 31.6µM
O=C1CN(Cc2ccc(-c3cccs3)cc2)CCN1c1ccc(Cl)nn1	SNCA expr inh inconclusive, KDM5B inh 79.4µM
Cn1ccnc1C(O)c1cc2n(n1)CCN(C/C=C/c1ccccc1)C2 (stereo unspecified)	none
COc1ccc(-c2nnc([C@H]3CCN(Cc4ccccc4Cl)C3)o2)cc1	KDM5B inh inconclusive
O=C1NCC(c2ccc(Cl)cc2)Cc2[nH]c(-c3ccc(O)cc3)nc21 (stereo unspecified)	SNCA viab count inconclusive, KDM5B inh 25.1µM
CCCOC(=O)c1ccc(Oc2c(C(F)(F)F)oc3cc(O)ccc3c2=O)cc1	none (no result: SNCA expr inh, SNCA viab count, IP6K1 inh)
O=C1CC(C(=O)Nc2cccc(Cl)c2)c2c(nc(N3CCCC3)[nH]c2=O)N1 (stereo unspecified)	none (no result: SNCA expr inh, SNCA viab count, IP6K1 inh)
O=C(c1ccc2c(c1)OCO2)N1CCC2(CC1)N=C(c1ccc(Cl)cc1)NO2	KDM5B inh 32µM
O=C(Nc1ccc(Cl)cc1F)N1CCc2nc3cc[nH]n3c(=O)c2C1	KDM5B inh 32µM
O=C(C1CC1)N1C[C@@H]2OCC(=O)N(Cc3ccccc3)[C@@H]2C1	none
COCCNC(=O)c1ccc2c(c1)N(C)C(CC(=O)N1CCNC(=O)C1)CO2 (stereo unspecified)	KDM5B inh 28µM
CCOc1ccc(OCC)c(NS(=O)(=O)c2ccc(-c3cc(C(F)(F)F)on3)s2)c1	none (no result: SNCA expr inh, SNCA viab count, IP6K1 inh)
COc1ccc(Cc2nc3nccc(-c4ccncc4)n3n2)cc1	none
Fc1cccc(-n2nc(C3CCOCC3)nc2CNC2CC2)c1	none
O=C([C@H]1CCC[C@@H](O)C1)N1CCN(c2ccc3nccn3n2)CC1	KDM5B inh 28µM
COc1ccc(Cl)cc1NC(=O)C1CCCN(c2ccc3nncn3n2)C1 (stereo unspecified)	none (no result: SNCA expr inh, SNCA viab count, IP6K1 inh)
COCCNC(=O)c1cc(-c2ccc(OC)cc2)nc2c1c(C1CCNC1)nn2C (stereo unspecified)	KDM5B inh inconclusive
Cn1c(=O)c2ccnn2c2ccc(C(=O)NCC3CCN(Cc4ccccc4F)CC3)cc21	KDM5B inh 31.6µM
CC(NC(=O)COc1ccc(Cl)c(Cl)c1)c1ccccc1 (stereo unspecified)	none (no result: SNCA expr inh, SNCA viab count, IP6K1 inh)
COc1ncccc1-c1nc(-c2c(C)noc2C)cc2c1cc(C)n2C	none
Cc1c(-c2ccc(Cl)cc2)c(=O)oc2ccc(OS(C)(=O)=O)cc12	none (no result: SNCA expr inh, SNCA viab count, IP6K1 inh)
COc1cc(-c2ccnc3nc(C(C)C)nn23)cc(OC)c1OC	KDM5B inh inconclusive
CCn1ccc(C(=O)NCC2Cn3cccc3CN2Cc2ccccc2)n1 (stereo unspecified)	KDM5B inh 28µM
COc1ccc(-c2cc(C(=O)NC3CC3)c3c(C4CCCN4)noc3n2)cc1 (stereo unspecified)	KDM5B inh 79.4µM
COc1ccc(OCC2(C)COc3ccc(C(=O)Nc4ccc(OC)nc4)cc3N2)cc1 (stereo unspecified)	SNCA expr inh inconclusive, SNCA viab count inconclusive, KDM5B inh 40µM
Cc1ccc(C(=O)NCc2nnc3c(-c4nc(C(C)C)no4)cccn23)cc1C	KDM5B inh 28µM
CC1(C(=O)NCC2CC2)CCc2cnc(NCc3ccccc3)nc21 (stereo unspecified)	SNCA expr inh inconclusive, KDM5B inh 39.8µM
N#Cc1ccc(-c2nc3ccccc3s2)cc1	none (no result: SNCA expr inh, SNCA viab count, IP6K1 inh)
CNC(=O)N1C[C@@H](CN(C)C)[C@H](NC(=O)c2ccsc2)C1	none
O=C(Nc1ccccc1)c1nc2c(o1)CCN(Cc1ccc(F)cc1)CC2	KDM5B inh inconclusive
O=C(Nc1cccc(F)c1)c1cc2n(n1)CC(c1ccc(Br)cc1)OC2 (stereo unspecified)	KDM5B inh 25µM
O=C(CC[C@H]1NC(=O)c2ccccc2NC1=O)Nc1nnc(C2CC2)s1	none
COCc1nc2nccc(-c3ccsc3)n2n1	KDM5B inh 28µM
CCCOCCCNC(=O)c1c(C)noc1-c1ccc2c(c1)OCO2	KDM5B inh 28µM
CC(NC(=O)c1ccc2nccn2c1)c1ccc(F)cc1 (stereo unspecified)	KDM5B inh 35.5µM
COc1ccc(-c2nc(-c3nnn4c3COC(c3ccccc3Cl)C4)no2)cc1 (stereo unspecified)	none
Cc1ccccc1-c1cn[nH]c1C1CCN(C(=O)c2cnn3ccccc23)CC1	KDM5B inh 22µM
CCc1noc(-c2ccn3c(CNC(=O)CCCc4ccccc4)nnc3c2)n1	KDM5B inh 7.08µM
c1cc(-c2cnn3cc(-c4ccc(N5CCNCC5)cc4)cnc23)c2cccnc2c1	SNCA viab count 24µM (no result: SNCA expr inh, KDM5B inh)
O=C(Cc1c[nH]c2ncc(-c3ccccc3)cc12)NC1CC1	KDM5B inh inconclusive
Cc1noc(C)c1-c1cc2cc(CN(C)C)oc2c(Nc2cccnc2)n1	KDM5B inh 28.2µM
O=C(NC1CC1)c1cc2c(=O)[nH]c(-c3ccccc3)cn2n1	SNCA expr inh inconclusive, KDM5B inh 28.2µM
CC(C)CNC1(Cc2cc(-c3cccc(O)c3)on2)COC1	KDM5B inh inconclusive
O=C(Nc1ccc(Cl)c(Cl)c1)c1ccc2ccccc2n1	none (no result: SNCA expr inh, SNCA viab count, IP6K1 inh)
COc1ccc(CC(=O)N2CCC3(CC2)CN(c2ncccn2)CC3CO)cc1 (stereo unspecified)	KDM5B inh inconclusive
O=C1Nc2ccccc2CN(Cc2ccc(F)cc2)C12CCNCC2	KDM5B inh 44.7µM
COc1cccc(-c2nc(-c3nnn4c3COC(c3ccccc3Cl)C4)no2)c1OC (stereo unspecified)	KDM5B inh 14µM
O=C(Nc1cccc(C(F)(F)F)c1)c1nc2c(o1)CCN(Cc1ccccc1)CC2	KDM5B inh 22µM
COC(=O)COc1ccc(-c2nnc(Nc3ccc(O)cc3)c3ccccc23)cc1	SNCA expr inh 28.2µM, SNCA viab count inconclusive, KDM5B inh inconclusive
CCO[C@H]1CN(C(=O)COc2ccc(Cl)cc2C)C[C@@H]1O	SNCA expr inh inconclusive
CC1CCCCN1CCCCNC(=O)CCc1ccc(C#N)cc1 (stereo unspecified)	none (no result: SNCA expr inh, SNCA viab count, IP6K1 inh)
COc1cc(F)ccc1-c1cc2c(ccn2CC2CCN(C)CC2)c(N2CCOCC2)n1	KDM5B inh inconclusive
CC(CCc1ccccc1)NC(=O)c1ccc2nccn2c1 (stereo unspecified)	KDM5B inh 35.5µM
Cc1ccc(-c2cc3c(=O)n(CCNC(=O)c4ccc(F)cc4Cl)ccn3n2)cc1C	KDM5B inh 31.6µM
Cc1noc(C)c1-c1cc2cc(CN(C)C)oc2c(Nc2ccn(C)n2)n1	none
CC(C)N1C(=O)CO[C@H]2CCN(Cc3ccccn3)CC[C@@H]21	KDM5B inh 35µM
COc1cccc(CN2CCCCCCNC(=O)[C@@H]3CCC[C@@H]32)c1	KDM5B inh inconclusive
CN(C)CC(=O)N1CCC2(C1)CN(C)c1ccc(C(=O)Nc3ccccc3)cc12 (stereo unspecified)	KDM5B inh inconclusive
